Screening data (PubChem BioAssay)
SMARCA2 act – SMARCA2 (BRM) function activators, primary screen, cell-based, luminescence, high throughput; MG213 cells, MMTV-luciferase reporter, dexamethasone, overnight; activation, % at 9.1 µM; 1% of 370,000 active; AID 652017, 2013; in the data active = activation above about 7.8%
beta cell repl – inducers of MIN6 beta-cell proliferation, primary screen, ATP luminescence, uHTS. MIN6 cells proliferation, ATPlite luminescence, 48 h; cells starved in 0.2% serum; 100% = growth in 10% serum. proliferation, % at 10 µM. 0.29% of 330,000 active. AID 2380, 2010;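 active = compounds whose signal lies at least 3.5 SD above the mean of all wells on their plate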
ALR inh – inhibitors of human ALR sulfhydryl oxidase, primary screen, biochemical, H2O2 detection, HRP-luminol luminescence, single point. FAD-linked sulfhydryl oxidase ALR (Homo sapiens), P55789. purified ALR, DTT oxidation. inhibition, % (no concentration beside the values). 3.8% of 290,000 active. AID 485317, 2010;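 active = mean replicate inhibition above about 79%, with every replicate also reaching it, limit read from the data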
GASC-1 inh – inhibitors of GASC-1 histone demethylase, primary screen, biochemical, fluorescence, DELFIA europium | Lysine-specific demethylase 4C (Homo sapiens), Q9H3R0 | GST-JMJD2C(1-420) H3K9me3 demethylation | inhibition, % at 2.35 µM | 0.069% of 330,000 active;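 active = more than half of a compound's replicate wells show inhibition beyond 50%, single wells judged on their own value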;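 also: signal counts dimethyl H3K9 product captured on neutravidin plate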
Target sequence (Q9H3R0 1-420 limits assumed): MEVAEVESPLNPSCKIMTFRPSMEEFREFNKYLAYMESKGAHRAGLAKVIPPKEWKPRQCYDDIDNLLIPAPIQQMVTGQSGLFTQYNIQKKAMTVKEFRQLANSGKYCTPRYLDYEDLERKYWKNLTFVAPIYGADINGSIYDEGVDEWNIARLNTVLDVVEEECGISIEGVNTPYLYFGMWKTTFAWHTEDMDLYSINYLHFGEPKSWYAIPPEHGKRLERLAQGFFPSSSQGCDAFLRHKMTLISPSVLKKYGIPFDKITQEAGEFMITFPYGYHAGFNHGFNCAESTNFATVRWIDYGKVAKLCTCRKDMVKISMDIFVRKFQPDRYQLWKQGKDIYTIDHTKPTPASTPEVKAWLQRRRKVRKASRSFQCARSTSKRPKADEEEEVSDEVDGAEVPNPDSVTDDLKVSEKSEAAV
M18AAP inhibitor – PfM18AAP inhibitors, malaria aminopeptidase, primary screen, biochemical, QFRET, recombinant enzyme | 1.2% of 290,000 active | AID 1822, 2009 | inhibition, % at 7.35 µM | H-Glu-NHMec fluorogenic cleavage | M18 aspartyl aminopeptidase (Plasmodium falciparum 3D7);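 active = inhibition above the campaign mean inhibition over all tested compounds plus 3 SD, cut at about 28% in these data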
Granule exo inh – LAMP-1 surface exposure blockers, TALL-104 cells – cell-based, flow cytometry, MLPCN library, primary screen; inhibition, % at 10 µM; TALL-104 LAMP-1 surface exposure; cells stimulated with thapsigargin and PMA; 0.66% of 360,000 active; AID 651702, 2012;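 active = inhibition above about 55%, limit read from the data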
Numbers stand for hits; – = inactive; · = not tested or not shown. The list is not random: actives were taken first. Their share in the collection is about 5.4%.

SMILES | SMARCA2 act | beta cell repl | ALR inh | GASC-1 inh | M18AAP inhibitor | Granule exo inh
CCC(C)c1ccccc1NC(=O)COC(=O)c1ccc2[nH]c3c(c2c1)CCCC3 (configuration not stated) | – | – | – | – | – | 60.8
CCCN1C(=O)c2[nH]nc(-c3ccccc3)c2C1c1ccc(F)cc1 (configuration not stated) | – | · | · | · | · | ·
COC(=O)[C@]12C[C@H](CC(=O)NCc3ccc(C)o3)C(=O)N(CCC3=CCCCC3)C1=C[C@H](COCc1ccccc1)O[C@@H]2C | – | · | · | · | · | ·
CCOC(=O)c1c(NC(=O)c2ccoc2C)sc(C)c1C | – | – | – | – | – | –
Cc1cccc(NC2=C(NCCO)C(=O)c3ccccc3C2=O)c1 | – | – | 99 | – | – | –
N=C1S/C(=C\c2ccc(-c3cccc(Cl)c3)o2)C(=O)N1c1nccs1 | – | · | – | – | – | 73
COc1ccc(NC(=O)C2CCCCN2N)cc1OCC(C)C (configuration not stated) | – | – | – | 80 | – | –
O=CNc1cc(-c2ccoc2)cn2c(-c3ccc(F)cc3)cnc12 | – | · | · | · | · | –
O=C1ON=C(c2ccc([N+](=O)[O-])cc2)/C1=C/c1ccccc1O | – | – | 98 | – | 29 | –
Cc1ccc(C2C(/C=C3/SC(=S)NC3=O)=C(c3cccs3)Oc3ccccc32)cc1 (configuration not stated) | – | – | 98.9 | – | – | –
COc1ccc2[nH]c(=O)c(CN(C)C(=O)c3ccncc3)cc2c1 | – | – | – | – | – | –
CCOC(=O)c1[nH]c(C)c(C(=O)Nc2ccc(C)c(C)c2)c1C | – | – | – | – | – | –
Cc1cc(C)nc(SCC(=O)Nc2ccc(N3CCOCC3)cc2)n1 | – | – | 98.2 | – | – | –
CCc1cc2c(COC(=O)c3cc(S(=O)(=O)N4CCOCC4)ccc3F)cc(=O)oc2cc1O | – | – | – | – | · | –
Cc1ccc(-c2cc(C(=O)Nc3ccc(S(=O)(=O)Nc4onc(C)c4C)cc3)c3ccccc3n2)cc1 | – | – | 98 | – | – | –
C=CS(=O)(=O)N(Cc1ccc(C)cc1)[C@@H](CO)C(=O)OC | – | · | · | · | · | ·
COC(C(=O)N/N=C(\C)CC(=O)Nc1ccc(N(C)C)cc1)c1ccccc1 (configuration not stated) | – | – | 99 | – | – | –
c1cc(CNc2ccc(N3CCOCC3)cc2)ccn1 | – | – | 99 | – | – | –
CC(=O)Nc1nc(-c2ccc3c(c2)OCO3)cs1 | – | – | – | – | – | –
CN(C)c1ccc(NS(=O)(=O)c2cccc(Cl)c2)cc1 | – | – | 99 | – | – | –
CCN(CCCNc1ncnc2nc[nH]c12)c1cccc(C)c1 | – | – | 99.1 | – | – | –
Oc1ccc(/C=N/N2CCOCC2)c(O)c1O | – | – | 98 | – | 34 | –
COc1ccc(NC(=O)c2sc3nc(N4CCOCC4)c4c(c3c2N)CC(C)(C)OC4)c(OC)c1 | – | – | – | – | 31 | –
COC(=O)c1c(NC(=O)C(C)C)sc(C(=O)N2CCOCC2)c1C | – | – | · | – | 31 | –
CC(C)NC(=O)N(C)C[C@H]1Oc2ccc(NS(=O)(=O)c3ccccc3)cc2C(=O)N([C@H](C)CO)C[C@H]1C | – | – | – | 54.0 | · | –
SMILES | SMARCA2 act | beta cell repl | ALR inh | GASC-1 inh | M18AAP inhibitor | Granule exo inh
CCOCCCNC(=O)CSCc1nc(-c2ccc(SC)cc2)oc1C | – | – | · | – | – | –
CCCCOCCCNC(=O)C[C@H]1C[C@@]2(C(=O)OC)C(=C[C@H](C(C)C)O[C@@H]2C2CC2)N(CCC2=CCCCC2)C1=O | – | · | · | · | · | ·
CC(c1ccccc1)n1cc(C(=O)NCCCn2ccnc2)nn1 (configuration not stated) | – | – | – | 55 | – | –
Cc1cccc(NC(=O)c2cc3c(=O)n4ccccc4nc3n(CC(C)C)c2=N)c1 | – | – | – | – | – | –
Nc1ccccc1Sc1ccc(C(=O)c2ccccc2C(=O)O)cc1[N+](=O)[O-] | – | – | – | – | 30.1 | –
CCn1c(C)nc2cc(C(=O)N/N=C/c3cccc(O)c3O)ccc21 | – | – | 99.0 | – | – | –
COc1cc(Nc2c3c(nc4ccccc24)CCCC3)cc(OC)c1OC | – | – | 98 | – | – | –
COc1cccc(Nc2nc(-c3cccc(N4C(=O)c5ccccc5C4=O)c3)cs2)c1 | – | – | – | – | – | –
